# Compounds with a hit are over-represented: about 1.7% of the library has one in this group of screens.
# GLP-1R agonist: activates the human GLP-1 receptor; P43220; AID 624172; HEK293 GLP-1R CRE-luciferase, luminescence, 4-6 h; cells express a hypersensitive GLP-1R form; 380,000 tested, 0.007% active; Potency, µM (top dose mostly 45.6 µM), for the others: at the highest dose activation, actives largely listed as activators; further: % of control where 0% means no effect
# Target sequence (P43220 whole entry, looked up): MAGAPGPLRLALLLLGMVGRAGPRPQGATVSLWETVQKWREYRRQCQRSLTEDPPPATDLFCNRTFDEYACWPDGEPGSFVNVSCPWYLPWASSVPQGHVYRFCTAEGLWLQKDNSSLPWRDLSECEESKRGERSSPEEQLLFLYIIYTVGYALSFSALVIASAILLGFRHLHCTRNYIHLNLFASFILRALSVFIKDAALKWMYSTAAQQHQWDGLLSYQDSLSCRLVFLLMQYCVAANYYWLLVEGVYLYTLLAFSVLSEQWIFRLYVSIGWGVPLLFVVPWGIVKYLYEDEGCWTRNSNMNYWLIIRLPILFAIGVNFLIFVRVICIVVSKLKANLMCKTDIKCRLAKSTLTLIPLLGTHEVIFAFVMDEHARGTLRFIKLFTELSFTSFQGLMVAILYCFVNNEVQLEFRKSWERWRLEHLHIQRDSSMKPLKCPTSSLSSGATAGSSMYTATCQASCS
# HEK293 tox: cytotoxicity counter-screen for GLP-1 receptor inverse agonists; HEK293 cAMP-luciferase reporter cells, luminescence, 24 h; Potency, µM (doses to about 38.3 µM), for the others: at the highest dose activity change, negative = inhibition, most hits filed as inhibitors; 410,000 tested, 0.13% active; AID 624418;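 further: loss of luciferase light is scored as toxicity; on the % scale 0 is the no-effect control and ±100 the full control effect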
#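 Compound-treated cells are incubated 24 hr at 37 deg C under 5% CO2 after a 12 hour attachment period, then luciferase detection reagent is added and luminescence is measured following 12 min at room temperature; lowered signal indicates toxicity.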
# PTHR1 ag: agonists of human PTHR1 parathyroid hormone receptor; Q03431; HEK293 GP2 PTHR1 cells, GloSensor cAMP luminescence, 1 h; Potency, µM (series often up to 115 µM), inactives show at the highest dose activation, actives largely listed as activators; 410,000 tested, 0.075% active; further: nearly all actives have a fitted effect of over 55% in size
#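 HEK-293-derived GP2 cells expressing PTHR1 and a GloSensor cAMP reporter, 3,000/well, plated overnight, given luciferin plus IBMX (each 0.5 mM as added) for 1 h at 37 °C, then compound for 1 h at 37 °C. Luminescence was read after 15 min at room temperature.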
# GLP1R inv ag: GLP-1 receptor (human) inverse agonism. HEK293 GLP-1R CRE-luciferase, luminescence, 24 h; GLP-1R form is constitutively active. 410,000 tested, 1.6% active. Potency, µM (series often up to 38.3 µM), for inactives: at the highest dose activity change, negative = inhibition, most hits filed as inhibitors. AID 624417; further: on the % scale 0 is the no-effect control and ±100 the full control effect; nearly all actives have a fitted effect of over 55% in size
#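 Luminescence readout: a drop in cAMP-driven luciferase signal flags inverse agonism at a constitutively active GLP-1R stably expressed in HEK293. Compound exposure lasted 24 hr at 37 deg C, 5% CO2.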
# * hit, by the source's call; i = inactive; ? = inconclusive; . = no result given; ! = a repeat was not active; [ ] = remark or other dose. The call rests on the fitted dose curve; in most records, active means well fitted curve in the direction sought with a large enough effect; inconclusive means small, poorly fitted or top-dose-only effect, or another doubt; inactive means no such curve, though single readings can be large; an effect the other way counts as inactive or inconclusive. Potency means the concentration at half of the fitted maximal effect.
SMILES,GLP-1R agonist,HEK293 tox,PTHR1 ag,GLP1R inv ag
CCOc1cccc(CC(=O)N2CCc3c([nH]c4ccccc34)C2c2ccc(Cl)cc2)c1OCC (stereo unspecified),.,-14.5%,-6.0%,10µM*
c1ccc(CNCCCNCCCCNCCCNCc2ccccc2)cc1,-5.4%,?,-14.8%,2.82µM*
Cc1sc2ncnc(N3CCC(C(=O)N(C)CC(=O)Nc4ccc(Cl)c(C(F)(F)F)c4)CC3)c2c1C,11.4%,?,-10.1%,2.51µM*
Cc1cc(C)c(NC(=O)c2c(C)nn(-c3ccc(F)cc3)c2-n2cccc2)c(C)c1,11.0%,-10.2%,-27.6%,?
Fc1ccc(C(c2nnc(-c3ccccc3)o2)N2CCN(c3ccccc3)CC2)c(Cl)c1 (stereo unspecified),.,2.2%,-6.9%,?
Cc1cccc(C2(c3cccc(C)c3)CC2C(=O)Nc2ccc([N+](=O)[O-])cc2O)c1 (stereo unspecified),-5.1%,?,-28.7%,2.51µM*
COc1cccc(CC(=O)Nc2c(C(=O)N3CCN(c4ccccc4)CC3)oc3ccccc23)c1,.,-14.8%,i,?
COc1ccc(-c2nc(C(=O)NCC3CCCO3)cc3c2[nH]c2ccccc23)cc1 (stereo unspecified),-4.6%,?,i,10µM*
Cc1cc(N2CCN(C)CC2)nc2ccc(NC(=O)Nc3ccccc3)cc12,.,-2.7%,i,?
CC(=O)Nc1ccc(S(=O)(=O)N2CC3(C)CC2CC(C)(C)C3)cc1 (stereo unspecified),9.5%,-5.5%,i,?
O=C(N/N=C/c1ccc(C(F)(F)F)cc1)c1ccc(O)cc1,15.7%,-21.2%,-10.6%,?
Cc1ccc(NC(=O)CN(C)C(=O)c2cc(-c3cccs3)nn2-c2ccccc2)cc1,3.9%,5.5%,-63.3%,7.94µM*
CCCCOC(=O)C1CN(c2ccccc2)N=C1C(=O)OCC (stereo unspecified),0.7%,13.5%,-14.3%,10µM*
COc1cccc(CCNC(=O)c2c(O)nc3cc(C)ccn3c2=O)c1,-1.5%,0.2%,-17.8%,15.5%
Cc1ccc(NC(=O)C(Cc2ccccc2)n2cccc2)c(C)c1 (stereo unspecified),.,11.3%,i,?
COc1ccc(NC(=O)COC(=O)c2c3c(nc4ccccc24)CCCC3)cc1Cl,-5.0%,?,-27.8%,3.55µM*
CCOC(=O)C1(Cc2cccc(OC)c2)CCN(Cc2cccc(O)c2)CC1,5.5%,-2.1%,-8.4%,11.2µM*
Cc1ccc(S(=O)(=O)N2c3cc(C)ccc3OCC2C(C)(C)C)cc1 (stereo unspecified),-11.3%,?,i,5.01µM*
OC(CNc1ccccc1)COc1ccc(OCC(O)CNc2ccccc2)cc1 (stereo unspecified),-28.6%,13.0%,i,6.31µM*
Cc1cc(SCC(=O)N/N=C/c2ccc(O)cc2O)c(C)cc1Br,-7.1%,-18.4%,-15.7%[57.5 µM],7.94µM*
CC(C)CC(C(=O)Nc1oc(-c2ccccc2)c(-c2ccccc2)c1C#N)N1C(=O)c2ccccc2C1=O (stereo unspecified),-8.4%,-25.3%,-22.0%,10µM*
Cc1ccc(NC(=O)CCN2C(=O)c3ccccc3Sc3ncccc32)cc1,0.1%,4.7%,50.1µM*!,-29.7%
CNCC(O)CN(c1ccccc1)c1ccccc1 (stereo unspecified),1.0%,-1.6%,12.5%,6.31µM*
O=c1[nH]ncc(N2CCCC2)c1Cl,5.0%,-0.7%,i,11.1%
CCC(=O)NC(c1ccc(OC)cc1)c1c(O)ccc2ccccc12 (stereo unspecified),-4.9%,-28.1%,-7.9%,3.55µM*
SMILES,GLP-1R agonist,HEK293 tox,PTHR1 ag,GLP1R inv ag
Cc1ccc(-c2cc(C(=O)N3CCCC3)no2)cc1,-13.4%,10.7%,-48.9%,3.98µM*
COc1cccc(CNC(=O)C(C)n2ccc3cc(S(=O)(=O)N4CCCCCC4)ccc32)c1 (stereo unspecified),3.6%,-6.7%,-0.8%,12.6µM*
COc1ccccc1N1CCN(Cc2nc(N)nc(Nc3ccc(C)c(Cl)c3)n2)CC1,-24.4%,15.4%,-14.0%,2.24µM*
Nc1nc2ccc(C(=O)Nc3ccccc3)cc2s1,6.8%,-1.3%,3.98µM*,2.4%
COc1ccc(CCNC(=O)C2CCC(CNS(=O)(=O)c3ccc(C)cc3)CC2)cc1OC (stereo unspecified),.,-14.1%,i,46.8%
O=S(=O)(O)OCC1OC(OC2(COS(=O)(=O)O)OC(COS(=O)(=O)O)C(OS(=O)(=O)O)C2OS(=O)(=O)O)C(OS(=O)(=O)O)C(OS(=O)(=O)O)C1OS(=O)(=O)O (stereo unspecified),-2.8%,.,.,.
C=CCN1C(c2ccc(Br)cc2)=CS/C1=C(\C#N)c1nnc(N2CCOCC2)n1-c1ccccc1,2.1%,-24.8%,-25.3%,7.08µM*
O=C(CCl)Nc1cccc(S(=O)(=O)NC2=NCCCCC2)c1,-4.3%,11.2µM*,i,?
COc1ccc(-n2ccn(CC(=O)NCCc3ccccc3)c(=O)c2=O)cc1OC,.,-3.8%,17.9%,1.2%

# High-throughput results from PubChem BioAssay.
